Assay outcomes: PubChem BioAssay, National Center for Advancing Translational Sciences (NCATS)
Shiga toxin inh: inhibitors of Shiga toxin in Vero cells; inhibition, % at 38.7 µM; Vero cells, Shiga toxin protein synthesis inhibition reporter; 290,000 compounds, 9.2% hits; in the data active = inhibition mostly above about 28%, no sharp cut-off; inactive = mostly below about 43%; also: 0% is about no effect
CHX counter: counter-screen hit for Shiga toxin inhibitors, cycloheximide; max response, %; AID 2314; 300,000 compounds, 12% hits; cell reporter, cycloheximide protein synthesis inhibition counterscreen; in the data active = max response mostly above about 13%, no sharp cut-off; inactive = mostly below about 14%; also: read at 38.3 µM for the half of the compounds with a filed dose; 0% is about no effect
Pf growth 96h: P. falciparum growth inhibition at 96 hour, primary screen for plastid delayed-death inhibitors. P. falciparum luciferase reporter growth, 96 h. 320,000 compounds, 6.9% hits. Potency, µM (top dose mostly 28.7 µM), inactives show top-dose activity change, negative = inhibition, hits mostly inhibitors; also: potency is read from the fitted curve at half-maximal effect; % is scaled to controls: 0 for no effect and ±100 for the full control effect
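Two parasite generations (96 h, 37 C, 5% CO2) of compound exposure in infected erythrocytes (0.05% parasitemia, 2% hematocrit). Luciferase-reporter P. falciparum; decreased luminescence indicates inhibited growth, aimed at apicoplast-acting delayed death.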
Giardia FBPA inh: inhibitors of Giardia lamblia fructose-1,6-bisphosphate aldolase; 290,000 compounds, 0.71% hits; AID 2451; A8B2U2; purified Giardia FBPA; Potency, µM (highest dose often 59.6 µM), inactives show top-dose activity, negative = inhibition, most hits filed as inhibitors; also: potency is read from the fitted curve at half-maximal effect; % is scaled to controls: 0 for no effect and ±100 for the full control effect; nearly all actives have a fitted effect of over 55% in size
Target sequence (A8B2U2 whole entry, looked up): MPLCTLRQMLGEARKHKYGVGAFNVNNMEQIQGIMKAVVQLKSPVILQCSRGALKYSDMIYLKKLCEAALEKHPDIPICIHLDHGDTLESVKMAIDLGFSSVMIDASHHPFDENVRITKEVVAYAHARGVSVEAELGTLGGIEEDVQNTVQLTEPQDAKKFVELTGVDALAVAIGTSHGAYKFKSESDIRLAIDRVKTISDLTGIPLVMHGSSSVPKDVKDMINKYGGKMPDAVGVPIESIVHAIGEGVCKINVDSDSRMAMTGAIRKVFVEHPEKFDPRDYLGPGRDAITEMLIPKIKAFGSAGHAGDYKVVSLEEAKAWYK
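40 nM FBPA preincubated 10 min at RT with compound (up to 57.5 uM final), then substrate plus GAPDH/TPI/NAD/arsenate coupling and diaphorase/resazurin added. Fluorescence read after 20 min at RT, 525/598 nm.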
Pf growth 48h: inhibits P. falciparum growth in the first generation, 48 h; P. falciparum luciferase growth in erythrocytes, 48 h; Potency, µM (highest dose often 28.7 µM), for the others: top-dose activity change, negative = inhibition, usual class: inhibitors; 310,000 compounds, 5.9% hits; AID 504832; also: potency is read from the fitted curve at half-maximal effect; % is scaled to controls: 0 for no effect and ±100 for the full control effect
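Growth was read as firefly luciferase luminescence after a 48 h, 37 C, 5% CO2 exposure of compounds to reporter-bearing P. falciparum cultures (0.1% parasitemia, 2% hematocrit final) in Albumax-supplemented RPMI 1640.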
NS1 function inh: inhibitors of influenza NS1 protein function; 270,000 compounds, 0.4% hits; AID 2326; Potency, µM (doses to about 46.1 µM), inactives show at the highest dose activity, positive = more growth; calls by dose curve; also: potency is read from the fitted curve at half-maximal effect; actives are rising curves; nearly all actives have a fitted effect of over 50% in size
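S. cerevisiae expressing influenza A NS1, grown in glucose, washed, then diluted 1:100 into pH 6.0 -URA galactose medium with 23 nl compound. Growth recovery read as OD600; NS1-free strain serves as control.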
* = called active by the depositor; ? = inconclusive; . = not tested or not shown; + = active, no number; [ ] = dose if it differs, or a comment. The list is not random: actives were taken first. Their share in the collection is about 21%. Unless noted, calls follow the shape of the dose curve; as a rule, active = well fitted curve in the direction sought with a large enough effect; inconclusive = small, poorly fitted or top-dose-only effect, or another doubt; inactive = no such curve, though single readings can be large; an effect the other way counts as inactive or inconclusive.

SMILES | Shiga toxin inh | CHX counter | Pf growth 96h | Giardia FBPA inh | Pf growth 48h | NS1 function inh
C/C(=N/NC(=O)c1ccccn1)c1ccc(O)cc1 | 60* | 32* | 312% | ? | 216% | 3%
CCCn1c(=N)n(CC(O)COc2cccc(C)c2)c2ccccc21 (centres undefined) | -11 | -3 | 129% | -1% | 10µM* | 4%
O=C(NC(=S)NNC(=O)c1cccs1)c1ccco1 | 19 | 29* | ? | -8% | ? | -122%
O=C(CC1Sc2ncnn2C1=O)Nc1ccc(Br)cc1 (centres undefined) | -3 | -2 | 10µM* | ? | 2% | -70%
COc1ccccc1CN1C(=O)CN(C2CCCCCC2)C(=O)C1c1ccc(F)cc1 (centres undefined) | -4 | -2 | 10µM* | 3% | ? | 6%
O=C(O)C1=CCNCC1 | . | . | . | 1% | . | -3%
O=C(/C=C/c1ccc(OC(F)F)cc1)Nc1cccc(S(=O)(=O)NC2=NCCCCC2)c1 | 57* | 29* | -3% | . | -3% | 2%
CC1CCCC(C)N1C(=O)COC(=O)CNC(=O)c1sc2ccccc2c1Cl (centres undefined) | . | . | ? | . | 35% | .
CCOC(=O)c1c(NC(=O)CN2CCN(C(=O)C3CCCO3)CC2)sc(C)c1C (centres undefined) | -10 | -2 | -6% | 1% | ? | 11%
S=c1[nH]ncn1/N=C/c1ccc(N2CCOCC2)cc1 | 32* | 26* | 92% | ? | . | 5%
Cc1ccc(NC(=O)CNCC2CCCCC2)cc1S(=O)(=O)N(C)C | 13 | -3 | ? | ? | -29% | -1%
C=CCn1cccc(C(=O)Nc2ccc(C)c(Cl)c2)c1=O | 23 | 13 | 50% | 4% | 32% | -4%
CCOC(=O)c1cnc(NCc2ccccc2)nc1C | 55* | 44* | 28% | 1% | 5% | -7%
COc1ccccc1S(=O)(=O)Cc1ccc(C(=O)N2CCN(c3cccc(Cl)c3)CC2)o1 | -3 | 11 | 4% | 2% | 12µM* | 24%
O=C(Nc1ccc2c(c1)OCCO2)c1cccc(S(=O)(=O)N2CCOCC2)c1 | 68* | 28 | . | 2% | 79% | -13%
COc1ccc(CCNC(=O)c2cn3ccc(C)cc3n2)cc1OC | 50 | 20 | ? | -5% | -1% | .
Cc1ccccc1OCCCn1c(=O)sc2ccccc21 | 106* | 66* | 144% | . | 9% | -55%
Cc1cnc(C(=O)OCC(=O)N2CCc3ccccc3C2)cn1 | -16 | 1 | 23% | -4% | 20% | 2%
C/C(=N\NC(=O)C(=O)Nc1cc(Cl)ccc1Cl)c1ccncc1 | 2 | -4 | 48% | 0% | 13% | 4%
COc1ccc(OCC(=O)Nc2cc(-c3nn(C)c(=O)c4ccccc34)ccc2N2CCOCC2)cc1 | -3 | 0 | 5.9µM* | -2% | ? | 1%
Cc1nc(Cl)cc(CS(=O)(=O)c2ccc(Cl)cc2)n1 | -8 | -2 | 18% | -30% | 0% | .
O=C(O)C1CCN(C(=O)CSc2nc3ccccc3c(=O)n2-c2ccc(Cl)cc2)CC1 | -6 | -3 | -16% | -2% | -26% | 23%
Nc1ccccc1Nc1cc(-c2cccc(Cl)c2)nn1-c1ccccc1 | + | 20* | ? | 0% | ? | 22%
O=C(Nc1ccccc1C(=O)O)c1cccc(S(=O)(=O)Nc2ccc(Br)cc2)c1 | -7 | 1 | 62% | -3% | 47% | 17%
COc1cc(C=C(c2nc3ccccc3s2)c2nc3ccccc3s2)ccc1O | 10 | 23* | ? | -3% | -18% | 10%
SMILES | Shiga toxin inh | CHX counter | Pf growth 96h | Giardia FBPA inh | Pf growth 48h | NS1 function inh
Nc1ccc2c(c1)C/C(=C/c1ccco1)C2=O | 123* | 56* | 274% | -21% | 332% | 1%
CC1O[C@@H]2O[C@](O[C@H](C)CC[C@@H](C)O)(c3ccccc3)O[C@@H]2C[C@H]1O (some centres undefined) | . | . | 83% | . | -2% | .
NC(=O)c1sc2nc(-c3ccccc3)ccc2c1N | 97* | 35* | 0% | -2% | ? | -6%
NC(=O)COc1ccc2cc(-c3ccc(F)cc3)c(=O)oc2c1 | 35* | 21* | 42% | 2% | 37% | 21%
O=C1NC(=O)N(Cc2ccco2)C(=O)/C1=C\c1cccn1CCOc1ccc(Cl)cc1 | -11 | -4 | -28% | 3% | -2% | 5%
O=C(Nc1cccc(Cl)c1)Nc1cccc(C(=O)O)c1 | 76* | 35* | 308% | 13% | 289% | 2%
CCOC(=O)c1c(C)c(C)n(Cc2cccc(OC)c2OC)c1C | -14 | -4 | 8.3µM* | -4% | 12µM* | -12%
Cc1cc(C(=O)CCC(=O)N(C)CC(=O)Nc2c(Cl)cccc2Cl)c(C)s1 | . | . | 6% | . | -1% | .
CN(C)c1ccnc(-c2cccc(NS(C)(=O)=O)c2)n1 | . | . | . | 0% | . | .
COc1ccc(C(C(=O)NCc2ccccc2)N(Cc2ccc3c(c2)OCO3)C(=O)c2cnccn2)cc1 (centres undefined) | -10 | -2 | . | 1% | -18% | -1%
Cc1c(C=O)c2cc(OCc3ccccc3)ccc2n1C | 70* | 39* | ? | 0% | 10% | -32%
Cc1c(C(=O)O)nn(-c2cccc(C(F)(F)F)c2)c(=O)c1C#N | -11 | -3 | ? | -7% | 9% | -8%
Cn1cccc1C(=O)NCCc1ccccc1 | 51* | 23* | 229% | -12% | 180% | -7%
CC1=CC(=C(C#N)c2nc3ccccc3s2)C=C(C)N1Cc1ccco1 | 14 | -3 | . | -15% | 3.3µM* | -3%
COc1ccc(CCNC(=O)C(=O)NCC2OCCN2S(=O)(=O)c2ccc3c(c2)OCCO3)cc1 (centres undefined) | 11 | 34* | ? | . | 7% | 9%
C/C=C1/C[C@@H](C)[C@@](C)(O)C(=O)OCC2=CCN3CC[C@@H](OC1=O)[C@@H]23 | -11 | 1 | . | -11% | . | .
CCn1c2ccccc2c2cc(NC(=O)c3ccco3)ccc21 | 41 | 18* | . | -12% | 13µM* | -54%
C/C=C\C1=C(CO)[C@H](O)[C@H]2OC2[C@@H]1O (some centres undefined) | . | . | . | -1%[12.9 µM] | . | .
NCCCCN | . | . | . | -1% | . | -8%
